Results from PubChem BioAssay (NCI).
About 83,000 compounds went through this panel and 20% of them were active in at least one assay; those are over-represented in the sample as a whole.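 Cells were grown in 96-well plates and exposed to the test compound at a single concentration for 48 hours; results are reported as percent growth, with values below 10 considered active.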 Values without a mark were called inactive. Calls of active or inactive are those of the source.

Each compound was assayed on NCI-H23 lung (assay: NCI-60 one-dose screen, 48 h (100 = growth as untreated, 0 = no growth, -100 = all killed)). Conditions: 10 µM unless noted.
Description: Growth inhibition of the NCI-H23 human Non-Small Cell Lung tumor cell line is measured as a screen for anti-cancer activity. Cells are grown in 96 well plates and exposed to the test compound for 48 hours. Compounds are tested at a single concentration, which is 10^-5 M for most compounds. The reported endpoint is percent growth (GI% or GIPRCNT), where numbers from 0 - 100% represent growth inhibition, and numbers from -100% - 0 represent cell death. For example, a value of 40 represents 60% growth inhibition. A value of 0 means no net growth occurred over the course of the experiment. A value of -40 indicates 40% of cells at the beginning of the experiment died by the end of the experiment. A value of -100 means all cells are dead at the end of the experiment.
NCI-60 Human Tumor Cell Lines Screen was performed using the standard one-dose NCI protocol, which is described in more detail at https://dtp.cancer.gov/discovery_development/nci-60/default.htm.
Compounds with GIPRCNT values below 10 were considered active. Activity score was based on GIPRCNT using the following formula: […]
Score is 0 for GIPRCNT values of 100 or above, 50 for GIPRCNT values of 0, and 100 for GIPRCNT values of -100.

Row | Compound | growth
1 | O=C(O)C1C[C@](O)(c2ccc(F)cc2)[C@@H](c2ccc(F)cc2)O1 (stereo not given in full) | 91.4%
2 | CN(C)c1ccc2cc(-c3ccc(Cl)c(Cl)c3)c(N)nc2c1 | 15.4%
3 | CN1CCN(C(=O)[C@]23CCC(C)(C)C[C@@H]2C2=CC[C@@H]4[C@@]5(C)Cc6c([nH]c7ccccc67)C(C)(C)[C@@H]5CC[C@@]4(C)[C@]2(C)CC3)CC1 | 93.3%
4 | N#Cc1c(N)nc2c(nnn2-c2cccc(Br)c2)c1N | 89.5%
5 | Cc1cc2c(F)c(Oc3ncnc(Nc4ccc(N5C[C@@H](C)N[C@@H](C)C5)cc4)c3C#N)cc(F)c2[nH]1 | 75%
6 | COc1ccc(C(=O)/C=C/C23c4ccccc4C(c4ccccc42)C2C(=O)NC(=O)C23)cc1 (stereo not given) | 88.1%
7 | CC(C)OC(=O)OCOP(=O)(OCOC(=O)OC(C)C)C1CCCN(O)C1=O (stereo not given) | 69.6%
8 | N#C/C(=C\c1ccc(Br)cc1)n1nnc2ccccc21 | 13.5%
9 | COc1ccc(/C=C2\COc3ccc(O)cc3C2=O)c(OC)c1 | 83.4%
10 | CS(=O)(=O)c1ccc(-c2[nH]c3ccc(F)cc3c2/C=N/NC(N)=S)cc1 | 38.1%
11 | COc1cc(C(=O)/C=C/c2c(C(F)(F)F)nc3ccccn23)cc(OC)c1OC | -50.3% (active)
12 | COc1ccc(-c2c(N)n[nH]c2-c2ccccc2O)cc1OC | 93.1%
13 | COc1cc2c(cc1OC)-c1ccc3cc4c(cc3c1N(CCCN(C)C)C2)OCO4 | 48.7%
14 | C[C@@H]1C(=O)N(C[C@H](Cc2ccccc2)NC(=O)OCc2ccccc2)[C@]1(Cc1ccccc1)C(=O)OC(C)(C)C | 71.8%
15 | COc1cc(-c2ccc(N=Nc3c(O)c(C(=O)Nc4ccccc4OC)cc4ccccc34)c(OC)c2)ccc1N=Nc1c(O)c(C(=O)Nc2ccccc2OC)cc2ccccc12 | 93.5%
16 | C[C@]12CCC(=O)C[C@H]1CC[C@@H]1[C@@H]2CC[C@@]2(C)[C@H]1CC[C@]2(O)C(=O)CO | 107%
17 | Clc1ccc(-c2cn(-c3ccccc3)c(-c3ccccc3)n2)cc1 | 85.2%
18 | O=C1N/C(=N/O)S/C1=C/c1cn(-c2ccccc2)nc1-c1ccccc1 | 88.1%
19 | CCCCNC(=O)NS(=O)(=O)c1ccc(N2N=C(c3ccc(C)cc3C)CC2c2ccc(N(C)C)cc2)cc1 (stereo not given) | 69.5%
20 | O=C(NCc1cccnc1)c1cc(-c2csc3c(=O)cc(N4CCOCC4)oc23)cc2c1OCCO2 | 50.3%

Row | Compound | growth
21 | C=C1C(=O)O[C@H]2[C@H]1CC/C(COC(=O)/C=C\C(=O)NCc1ccc(Cn3c(=O)sn(-c4ccc(Cl)cc4)c3=O)cc1)=C\CC[C@@]1(C)O[C@@H]21 | -63.6% (active)
22 | COc1ccc(Cn2cnc3cc(C(=O)Nc4cccc5ccccc45)ccc32)c(OC)c1 | 32.9% [30 µM]
23 | CCCCN1CCN(c2ccc3nc(-c4ccc5nc(-c6cc(OC)c(OC)c(OC)c6)[nH]c5c4)[nH]c3c2)CC1 | 82.9%
24 | COc1ccc(-c2nc3ccccn3c2/C=C/C(=O)c2cc(OC)c(OC)c(OC)c2)cc1 | 45.1%
25 | C=CCN1C(=O)[C@]2(SC1=S)[C@H](c1cccc(Cl)c1)CN(C)[C@]21C(=O)NC2C=CC(Cl)=C[C@H]21 (stereo not given in full) | 45.7%
26 | Cc1c(Cl)cccc1NS(=O)(=O)c1ccccc1 | 113%
27 | COc1ccc2c(c1)/C(=C\c1sc(=S)[nH]c1O)C(C(=O)O)=N2 | 99.1%
28 | CS(=O)(=O)c1ccc(-c2nc3cc(Cl)ccc3n2CC(=O)NO)cc1 | 94.7%
29 | C=C(C)C1CCC(=C)C2CCC3(C)OC12/C=C(/COC(C)=O)CCC3O (stereo not given) | 111%
30 | CCCc1nc2ccccn2c1Nc1ccc(C(=O)NO)cc1 | 61.4%
31 | COc1cc(-c2ccc(-c3ccc(C(=N)N)nc3)s2)cc(OC)c1OC | 72.2%
32 | CNCCNc1nc2ccccc2c2c(=O)c3cc(F)ccc3oc12 | 64.8%
33 | C=C1c2c(C)nn(-c3ccc(O)cc3)c2N(C)C23C[C@@H]1C1(C)c4c(C)nn(-c5ccc(O)cc5)c4N(C)C(C)(C[C@H]12)C3 (stereo not given in full) | 50.4%
34 | O=C(O)CC1Sc2ccccc2NC1=O (stereo not given) | 89.1%
35 | Nc1ccc(CCCCc2ccccc2)c(Cl)c1 | 101%
36 | Cc1ccc(S(=O)(=O)N(CC[C@@H]2C[C@H]2c2cc3ccccc3o2)C(=O)NC2CCCCC2)cc1 | 78.2%
37 | Cc1cc(C(c2ccccc2)c2ccccc2)ccc1NS(=O)(=O)c1ccccc1 | 86.2%
38 | N=C(N)c1ccc(-c2ccc(/C=C/c3ccccc3)s2)cc1 | 55.2%
39 | N#Cc1c(NC(=O)c2cccc(C(F)(F)F)c2)sc2c1CCC(=O)C2 | 0.847% (active)
40 | N[C@H]1CCC[C@@H]1NCCCCN1C(=O)c2cccc3cccc(c23)C1=O | 71%
